According to article PMC4336329 (PLoS ONE, 2015):
Hit rate of the full screen: of about 310,000 compounds, about 14,000 (4.5%) showed an effect of 50% or more. Effects have a minus sign here. The sample as a whole holds a higher share of strong results than the screen did.

What follows are compounds tested against human ether-à-go-go-related gene (hERG) potassium channel (human, UniProt Q12809) (assay: primary screen, population patch clamp on CHO cells stably expressing hERG; higher = less effect of the substance).
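Also: peak tail current of the secondary pulse compared with the same well before compound.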

human ether-à-go-go-related gene (hERG) potassium channel, sequence (Q12809 whole entry, looked up): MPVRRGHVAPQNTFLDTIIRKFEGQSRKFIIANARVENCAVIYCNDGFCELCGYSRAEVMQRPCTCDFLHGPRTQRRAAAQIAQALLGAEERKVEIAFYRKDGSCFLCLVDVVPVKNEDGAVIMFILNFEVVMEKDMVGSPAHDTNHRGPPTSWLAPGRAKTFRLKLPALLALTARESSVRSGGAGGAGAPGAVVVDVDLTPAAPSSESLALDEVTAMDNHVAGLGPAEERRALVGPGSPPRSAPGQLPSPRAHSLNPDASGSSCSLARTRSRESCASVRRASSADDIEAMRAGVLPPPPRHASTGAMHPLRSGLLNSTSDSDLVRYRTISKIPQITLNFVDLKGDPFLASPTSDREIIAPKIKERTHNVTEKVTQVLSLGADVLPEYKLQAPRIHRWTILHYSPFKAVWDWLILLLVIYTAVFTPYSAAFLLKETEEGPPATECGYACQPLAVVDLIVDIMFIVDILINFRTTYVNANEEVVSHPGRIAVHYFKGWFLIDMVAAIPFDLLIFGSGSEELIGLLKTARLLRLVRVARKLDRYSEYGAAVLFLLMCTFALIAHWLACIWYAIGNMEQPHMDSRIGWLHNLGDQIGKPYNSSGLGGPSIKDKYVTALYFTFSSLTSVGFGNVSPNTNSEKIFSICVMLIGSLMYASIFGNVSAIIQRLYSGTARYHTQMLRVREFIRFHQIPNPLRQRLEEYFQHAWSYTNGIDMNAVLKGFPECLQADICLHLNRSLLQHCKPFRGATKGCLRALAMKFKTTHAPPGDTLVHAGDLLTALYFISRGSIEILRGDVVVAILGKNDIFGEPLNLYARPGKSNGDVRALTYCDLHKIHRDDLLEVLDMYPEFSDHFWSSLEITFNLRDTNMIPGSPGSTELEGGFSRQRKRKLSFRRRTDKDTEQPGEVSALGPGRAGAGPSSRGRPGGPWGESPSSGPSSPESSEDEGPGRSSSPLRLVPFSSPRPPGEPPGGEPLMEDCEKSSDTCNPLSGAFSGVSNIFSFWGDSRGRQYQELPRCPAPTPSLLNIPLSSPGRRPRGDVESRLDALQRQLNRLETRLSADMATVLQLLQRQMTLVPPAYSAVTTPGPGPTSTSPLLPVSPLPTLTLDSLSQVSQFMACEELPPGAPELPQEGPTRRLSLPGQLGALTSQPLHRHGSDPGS

| Structure (SMILES) | hERG current change (%, negative = inhibition) at 10uM [%] |
| --- | --- |
| CCc1cc2cc(C)ccc2nc1SCC(=O)NNC(=O)c1ccco1 | 21.9 |
| Cc1oc2c(C)c3oc(=O)c(CCC(=O)NCCCN4CCCC4=O)c(C)c3cc2c1C | -14.8 |
| Cc1occc1-c1nc(-c2ccncc2)no1 | -10.4 |
| COCCN(Cc1cc2cc3c(cc2nc1Cl)OCO3)C(=O)Nc1ccc(F)cc1 | -30 |
| CC(c1ccccc1)C1C(C#N)=C(N)OC2=C1C(=O)CC(C)(C)C2 (stereo not shown) | -56.9 |
| COc1ccc(C(=O)C2CCCN(Cc3ccon3)C2)c(OC)c1 (stereo not shown) | -53.9 |
| Cc1nn(-c2ccc([N+](=O)[O-])cc2)c(N)c1-c1ccccc1 | -19.1 |
| Cc1cc(N/N=C2\CC(C)CC(C)(C)C2)nc2ccccc12 (stereo not shown) | -7.04 |
| COc1ccc(S(=O)(=O)N2CCN(CCC(=O)Nc3ccc(F)cc3)CC2)cc1 | -18.9 |
| COC(=O)c1ccc(N2CCCCC2)c(NC(=O)c2ccco2)c1 | -45.8 |
| Cc1nc2cc(NS(=O)(=O)c3c(C)c(C)cc(C)c3C)ccc2s1 | 3.47 |
| O=C(CN1CCN(Cc2ccc(Cl)cc2)CC1)N/N=C/c1cccc(F)c1 | -69.2 |
| CCNCc1ccccc1OCc1ccccc1.Cl | -3.77 |
| O=C(NCc1ccco1)C1CCN(S(=O)(=O)N2CCOCC2)CC1 | -13.1 |
| CCc1ccc(-c2nc(CS(=O)CC(=O)NC3CCCCCC3)c(C)o2)cc1 (stereo not shown) | -7.44 |
| Cc1cc(=O)oc2c(CN3CCCC3)c(O)c(Cl)cc12 | 5.35 |
| CN(Cc1ccccc1)C(=S)Nc1cccnc1 | 9.05 |
| COc1ccc(CCNCC2C(Oc3ccc(Cl)cc3)C(=O)N2c2ccccc2C)cc1OC.Cl (stereo not shown) | -41 |
| O=C1CCCC2=C1C(c1ccco1)Nc1ccc(C(=O)c3ccccc3)cc1N2 (stereo not shown) | 6.94 |
| Nc1ncnc(Nc2cccc(C(F)(F)F)c2)n1 | -5.45 |
| O=C(NCCc1ccccc1)C1CCN(S(=O)(=O)c2ccc(-n3cnnn3)cc2)CC1 | -66.3 |
| CCc1ccc(-c2nn[nH]n2)cc1 | 4.61 |
| COc1ccc(/C=C/C(=O)Nc2ccccc2)cc1S(=O)(=O)N1CCOCC1 | -52.2 |
| O=C(C1CCCN(S(=O)(=O)c2cnc[nH]2)C1)N1CCN(c2ccc(Cl)cc2)CC1 (stereo not shown) | -35 |
| COc1ccc(-c2ccc(/C=N/N3C(=O)C4C5C=CC(C6CC56)C4C3=O)o2)c([N+](=O)[O-])c1 (stereo not shown) | -58.9 |
